In the supplement of paper PMC8728848:
Shown is part of a subset that was picked to be rich in the strongest signals.

Tests used:
Experiment in all cases: glycan array binding signal (z-score within array); higher = stronger binding
Conditions in all cases: glycan notation: IUPAC condensed, linker removed
[1] = target: Fuc(a1-2)Gal(b1-3)GlcNAc(b1-2)Man(a1-3)[Fuc(a1-2)Gal(b1-3)GlcNAc(b1-2)Man(a1-6)]Man(b1-4)GlcNAc(b1-4)GlcNAc
How it was run: (§1)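 Negative Z-scores can be read as non-binding. The Z-score is calculated within each array and then averaged across arrays of one protein sequence at different concentrations or buffers and across linkers. Arrays, 3228 in all, were curated from the Consortium for Functional Glycomics database and kept only where the protein sequence was available.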

[2] = target: Fuc(a1-2)Gal(b1-3)GlcNAc(b1-3)[Gal(b1-4)GlcNAc(b1-6)]Gal(b1-4)Glc
How it was run: as §1

[3] = target: Fuc(a1-2)Gal(b1-3)[Fuc(a1-4)]GlcNAc
How it was run: as §1

[4] = target: Fuc(a1-2)Gal(b1-4)GlcNAc(b1-3)Gal(b1-4)GlcNAc(b1-2)Man(a1-3)[Fuc(a1-2)Gal(b1-4)GlcNAc(b1-3)Gal(b1-4)GlcNAc(b1-2)Man(a1-6)]Man(b1-4)GlcNAc(b1-4)GlcNAc
How it was run: as §1

[5] = target: Fuc(a1-2)Gal(b1-4)GlcNAc(b1-3)[Fuc(a1-2)Gal(b1-4)GlcNAc(b1-6)]GalNAc
How it was run: as §1

[6] = target: Fuc(a1-2)[Gal(a1-3)]Gal(b1-4)GlcNAc
How it was run: as §1

[7] = target: Fuc(a1-2)[Gal(a1-4)]Gal(b1-4)GlcNAc
How it was run: as §1

[8] = target: Fuc(a1-2)[GalNAc(a1-3)]Gal
How it was run: as §1

[9] = target: Fuc(a1-2)[GalNAc(a1-3)]Gal(b1-4)GlcNAc(b1-2)Man(a1-3)[Fuc(a1-2)[GalNAc(a1-3)]Gal(b1-4)GlcNAc(b1-2)Man(a1-6)]Man(b1-4)GlcNAc(b1-4)[Fuc(a1-6)]GlcNAc
How it was run: as §1

[10] = target: Fuc(a1-2)[GalNAc(a1-3)]Gal(b1-4)GlcNAc(b1-6)GalNAc
How it was run: as §1

[11] = target: Fuc(a1-2)[GalNAc(a1-3)]Gal(b1-4)[Fuc(a1-3)]GlcNAc(b1-3)GalNAc
How it was run: as §1

[12] = target: Fuc(a1-3)[Gal(b1-4)]GlcNAc6S
How it was run: as §1

[13] = target: Gal(a1-3)Gal(b1-4)GlcNAc(b1-2)Man
How it was run: as §1

[14] = target: Gal(a1-3)Gal(b1-4)GlcNAc(b1-2)Man(a1-3)[Gal(a1-3)Gal(b1-4)GlcNAc(b1-2)Man(a1-6)]Man(b1-4)GlcNAc(b1-4)GlcNAc
How it was run: as §1

[15] = target: Gal(a1-3)Gal(b1-4)GlcNAc(b1-3)GalNAc
How it was run: as §1

[16] = target: Gal(a1-3)[Gal(a1-4)]Gal(b1-4)GlcNAc
How it was run: as §1

[17] = target: Gal(a1-4)Gal(b1-3)GlcNAc(b1-2)Man(a1-3)[Gal(a1-4)Gal(b1-3)GlcNAc(b1-2)Man(a1-6)]Man(b1-4)GlcNAc(b1-4)GlcNAc
How it was run: as §1

[18] = target: Gal(a1-4)Gal(b1-4)GlcNAc
How it was run: as §1

[19] = target: Gal(a1-4)Gal(b1-4)GlcNAc(b1-2)Man(a1-3)[Gal(a1-4)Gal(b1-4)GlcNAc(b1-2)Man(a1-6)]Man(b1-4)GlcNAc(b1-4)GlcNAc
How it was run: as §1

[20] = target: Gal(a1-4)Gal(b1-4)GlcNAc(b1-3)Gal(b1-4)Glc
How it was run: as §1

[21] = target: Gal(b1-3)Gal(b1-4)GlcNAc
How it was run: as §1

[22] = target: Gal(b1-3)GalNAc(a1-3)[Fuc(a1-2)]Gal(b1-4)Glc
How it was run: as §1

[23] = target: Gal(b1-3)GalNAc(a1-3)[Fuc(a1-2)]Gal(b1-4)GlcNAc
How it was run: as §1

[24] = target: Gal(b1-3)GlcNAc(a1-3)Gal(b1-4)GlcNAc
How it was run: as §1

[25] = target: Gal(b1-3)GlcNAc(a1-6)Gal(b1-4)GlcNAc
How it was run: as §1

B1: CGL (Crenomytilus grayanus), H2FH31 (protein)
chain: MTTFLIKHKASGKFLHPYGGSSNPANNTKLVLHSDIHERMYFQFDVVDERWGYIKHVASGKIVHPYGGQANPPNETNMVLHQDRHDRALFAMDFFNDNIMHKGGKYIHPKGGSPNPPNNTETVIHGDKHAAMEFIFVSPKNKDKRVLVYA
In the case of B1, the “glycan array binding signal (z-score)” value [1] is reported as -0.195, the “glycan array binding signal (z-score)” value [2] is reported as -0.054 and the “glycan array binding signal (z-score)” value [3] is reported as -0.372. The “glycan array binding signal (z-score)” value [4] was 0.855, the “glycan array binding signal (z-score)” value [5] was -0.067 and the “glycan array binding signal (z-score)” value [6] was -0.063. The “glycan array binding signal (z-score)” value [7] was 4.38, the “glycan array binding signal (z-score)” value [8] was -0.106 and the “glycan array binding signal (z-score)” value [9] was -0.23. The “glycan array binding signal (z-score)” value [10] was -0.096, the “glycan array binding signal (z-score)” value [11] was -0.217 and the “glycan array binding signal (z-score)” value [12] was -0.324. For the same binder, the “glycan array binding signal (z-score)” value [13] was 1.69, the “glycan array binding signal (z-score)” value [14] was 5.84 and the “glycan array binding signal (z-score)” value [15] was 3.54. For the same binder, the “glycan array binding signal (z-score)” value [16] was 3.32, the “glycan array binding signal (z-score)” value [17] was 4.07 and the “glycan array binding signal (z-score)” value [18] was 3.63. The “glycan array binding signal (z-score)” value [19] was 8.66, the “glycan array binding signal (z-score)” value [20] was 4.55 and the “glycan array binding signal (z-score)” value [21] was -0.077. The “glycan array binding signal (z-score)” value [22] was -0.352, the “glycan array binding signal (z-score)” value [23] was -0.341 and the “glycan array binding signal (z-score)” value [24] was 0.396. For the same binder, the “glycan array binding signal (z-score)” value [25] was 0.803.
